Bioassay records: PubChem BioAssay, National Center for Advancing Translational Sciences (NCATS)
The list is not random: actives were taken first. Their share in the collection is about 11%.
NIH3T3 tox: Cytotoxic Profiling in NIH 3T3 Cell Line of Diverse Libraries Using Quantitative High-Throughput Screening; Potency, µM (doses to about 96.7 µM), without a hit: at the top dose activity change, negative = cytotoxicity, most hits filed as inhibitors; hit rate 4.3% among 94,000; NIH 3T3 viability, CellTiter-Glo ATP luminescence, 48-72 h; AID 1345082, 2018; also: nearly all actives have a fitted effect of over 55% in size
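Cytotoxicity is measured as loss of cellular ATP: NIH 3T3 cells (400/well) are exposed to compound for 48 or 72 hr at 37 °C, then CellTiter-Glo luminescence is imaged after 10 min at room temperature.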
hNpr1 antagonist: Natriuretic polypeptide receptor (hNpr1) antagonism - Primary qHTS; AID 1347048, 2019; HEK293 hNpr1 GloSensor cGMP, ANP-stimulated luminescence; hit rate 1.6% among 76,000; Potency, µM (highest dose often 46.3 µM), for the others: at the highest dose activity change, negative = inhibition, actives largely listed as inhibitors; calls by dose curve; also: nearly all actives have a fitted effect of over 60% in size
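Compound pre-incubated 30 min at room temperature on GloSensor-loaded HEK293 cells stably carrying hNpr1 and the pGS-40F cGMP biosensor. Stimulation uses hNppA at 0.1 nM final; luminescence is taken at baseline and 20 min post-agonist.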
FLuc inh: Firefly luciferase inhibition profiling of diverse chemical library using quantitative high-throughput screening. hit rate 2.5% among 76,000. AID 1347043, 2019. Potency, µM (series often up to 115 µM), most hits filed as inhibitors. purified P. pyralis luciferase, luminescence, biochemical; also: nearly all actives have a fitted effect of over 65% in size
Target sequence (P08659 whole entry, looked up): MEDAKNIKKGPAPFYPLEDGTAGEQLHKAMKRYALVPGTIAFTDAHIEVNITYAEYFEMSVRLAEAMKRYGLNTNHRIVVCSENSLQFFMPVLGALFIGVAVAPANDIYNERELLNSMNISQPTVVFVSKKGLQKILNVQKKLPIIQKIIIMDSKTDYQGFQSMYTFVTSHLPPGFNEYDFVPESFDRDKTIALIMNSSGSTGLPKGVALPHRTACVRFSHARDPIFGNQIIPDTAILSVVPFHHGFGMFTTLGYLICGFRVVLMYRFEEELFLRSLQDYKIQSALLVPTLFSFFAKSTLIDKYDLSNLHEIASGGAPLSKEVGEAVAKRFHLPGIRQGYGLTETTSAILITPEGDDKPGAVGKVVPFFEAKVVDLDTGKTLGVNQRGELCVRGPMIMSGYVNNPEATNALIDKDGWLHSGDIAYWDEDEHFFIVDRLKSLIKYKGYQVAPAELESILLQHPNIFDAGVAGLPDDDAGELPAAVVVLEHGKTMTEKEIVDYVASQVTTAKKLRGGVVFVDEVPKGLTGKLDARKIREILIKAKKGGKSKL
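Purified P. pyralis luciferase (10nM final) in 50mM Tris acetate pH 7.5, 10mM Mg acetate, 0.01% Tween-20, 0.05% BSA with 10uM D-luciferin and 10uM ATP. Compounds titrated qHTS. Luminescence imaged on CCD.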
HEK cytotox: Cytotoxic Profiling in HEK 293 Cell Line of Diverse Libraries Using Quantitative High-Throughput Screening | HEK 293 viability, ATP luminescence (CellTiter-Glo), 48-72 h | Potency, µM (doses to about 115 µM), without a hit: at the highest dose activity change, negative = cytotoxicity, actives largely listed as inhibitors | hit rate 6.6% among 94,000; also: nearly all actives have a fitted effect of over 60% in size
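HEK 293 cells seeded at 250 cells/well were exposed to compound for 48 or 72 hr at 37 degree Celsius. Viability taken as ATP content by CellTiter-Glo luminescence.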
Numbers without * were called inactive; i = inactive; ? = inconclusive; / = not tested or not shown; [ ] = remark or other dose. Unless noted, calls follow the shape of the dose curve; as a rule, active = well fitted curve in the direction sought with a large enough effect; inconclusive = small, poorly fitted or top-dose-only effect, or another doubt; inactive = no such curve, though single readings can be large; an effect the other way counts as inactive or inconclusive. % is scaled to controls: 0 for no effect and ±100 for the full control effect; potency is read from the fitted curve at half-maximal effect.

SMILES	NIH3T3 tox	hNpr1 antagonist	FLuc inh	HEK cytotox
O=C1NCCCCCCN(C(=O)c2cccnc2)[C@H]2C[C@H](C(=O)N3CCc4ccccc4C3)C[C@@H]12	28.2µM*	0.7%	i	-1.9%
CC(=O)N1CCCC(c2nn(C)c(=O)n2Cc2ccccc2)C1 (stereo not given)	1.4%	2.1%	i	2.2%
COc1ccc(CNC(=O)c2noc(-c3ccc(C)cc3)n2)cc1	-8.5%	0.9%	i	-19.7%
CCc1nc2c(c(-c3ccc(Cl)cc3)n1)CCN(Cc1ccc(OC)cc1)CC2	?	1.6%	i	?
CCc1nc2c(c(-c3ccc(Cl)cc3)n1)CN(Cc1cccc3ccccc13)CC2	31.6µM*	0.4%	i	79.4µM*
O=C(NCc1ccccc1)c1ccc2nnc(-c3cccnc3)n2c1	-26.6%	/	/	1.9%
CC(C)CCN1CCC2(C1)C(=NC1CCCCC1)NC(=O)N2c1cccnc1 (stereo not given)	?	/	/	i
Cc1cc(C)cc(NC(=O)c2cc3n(n2)CC(c2ccc(Cl)cc2)OC3)c1 (stereo not given)	-39.1%	-7.0%	i	?
COc1ccc(CNC(=O)c2noc(-c3ccc4c(c3)OCO4)n2)cc1	?	3.0%	31.6µM*	?
O=C(NCCc1ccc(F)cc1)C1CCCN(c2nc3ncccc3o2)C1 (stereo not given)	?	11.3%	i	-3.1%
COc1ccc(C(=O)N2CCC(n3cc(-c4nc(C(C)C)no4)nn3)C2)cc1OC (stereo not given)	-15.3%	0.0%	i	-8.3%
Cc1nn(-c2ccccc2)c2c1C(C1CC1)N(C1CCN(C(=O)c3cccc(Cl)c3)C1)C2=O (stereo not given)	?	/	/	25.1µM*
O=C(NCc1ccc2c(c1)OCO2)c1nc(-c2ccc(Cl)cc2Cl)c2ccccn12	?	3.7%	i	31.6µM*
COc1ccccc1Cn1c(=O)c(C(=O)NCCSC)nc2cccnc21	?	/	/	0.8%
CCn1ncc(CN2CCCC(C(=O)N3CCN(c4ccccn4)CC3)CCNC(=O)CC2)c1C (stereo not given)	-6.9%	2.6%	i	-3.5%
CC1(C)C(=O)N(CC2CCOCC2)[C@H]2CN(Cc3cccs3)C[C@@H]2[S+]1(=O)[O-]	79.4µM*	-2.6%[70.6 µM]	i	0.1%[172 µM]
COc1ccc(CNC(=O)C2CCN(C(=O)c3nnn4c3COC(c3ccc(C)cc3)C4)CC2)cc1 (stereo not given)	i	3.5%	i	1.4%
Cn1ncc2c(C(=O)Nc3ccccc3Cl)cc(-c3ccccc3F)nc21	-29.9%	/	/	-14.2%
COc1ccc(CN2CCc3nn(CC(C)C)c(=O)n3CC2)cc1Cn1ccnc1	i	-2.7%	i	0.9%
O=C(NCc1cc(F)cc(F)c1)c1ccc(N2CC3CC(C2)[C@H]2CCCC(=O)N2C3)nc1 (stereo not given in full)	-25.4%	0.9%	i	-8.6%
O=C(c1cccc(F)c1)N1CCCC(Cc2noc(-c3ccccc3)n2)C1 (stereo not given)	31.6µM*	-9.0%	i	?
COc1cccc(-c2ccc(C(=O)N3CCC(N[S+](=O)([O-])c4cccs4)CC3)cc2)c1	15.8µM*	/	/	17.8µM*
O=C(NCCc1ccc(F)cc1)C1CCCCN1Cc1ccc(-c2cccs2)cc1 (stereo not given)	?	/	/	22.4µM*
Cc1ccc(CNC(=O)N2CCC(c3noc(-c4cccnc4)n3)C2)cc1 (stereo not given)	-15.7%	-1.2%	i	-18.5%
N#CC1CCN(C(=O)c2nc(-c3ccccc3)c3ccccn23)CC1	?	-2.6%[70.6 µM]	i	?
O=C(NCc1ccccn1)c1nc2sccn2c1-c1ccccc1	?	/	/	-23.3%[172 µM]
CCOCC1(C)COc2ccc(C(=O)Nc3cccc(OC)c3)cc2N1 (stereo not given)	-30.0%[138 µM]	-3.8%[70.6 µM]	20µM*	?
Cc1ccc(CN2Cc3[nH]cnc3C[C@H]2C(=O)N2CCC(Cc3ccccc3)CC2)cc1	70.8µM*	-14.2%[70.6 µM]	i	?
COCCCNc1nc(-c2c(C)noc2C)cc2cc(C(C)C)oc12	?	-0.5%[70.6 µM]	i	89.1µM*
